Tests used:
Assay in all cases: log2 ratio of Biotin-Ahx-Ub-VS probe labelling (fragment/DMSO); higher = less target engagement (more negative = stronger competition), active = hit call of the paper (q ≤ 0.05, log2 ratio ≤ -1)
Settings in all cases: compound concentration: 200 uM; treatment time: 3 h
USP34 = USP34 (UniProt Q70CQ2)
Summary of the method: (§1)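 Average log2 ratios of fragment over vehicle were obtained by unpaired t-test from global-median-normalised Spectronaut label-free quantities. Proteins with ≥2 unique peptides were included. HEK293T lysate (495 µg per sample) was treated in triplicate with fragment at 200 µM or vehicle for 3 h, then with Biotin-Ahx-Ub-VS at 0.5 µM final for 1 h, and labelled DUBs were NeutrAvidin-enriched and run by diaPASEF LC-MS/MS.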

USP36 = target: T1, USP36 (UniProt Q9P275)
T1 sequence (whole entry): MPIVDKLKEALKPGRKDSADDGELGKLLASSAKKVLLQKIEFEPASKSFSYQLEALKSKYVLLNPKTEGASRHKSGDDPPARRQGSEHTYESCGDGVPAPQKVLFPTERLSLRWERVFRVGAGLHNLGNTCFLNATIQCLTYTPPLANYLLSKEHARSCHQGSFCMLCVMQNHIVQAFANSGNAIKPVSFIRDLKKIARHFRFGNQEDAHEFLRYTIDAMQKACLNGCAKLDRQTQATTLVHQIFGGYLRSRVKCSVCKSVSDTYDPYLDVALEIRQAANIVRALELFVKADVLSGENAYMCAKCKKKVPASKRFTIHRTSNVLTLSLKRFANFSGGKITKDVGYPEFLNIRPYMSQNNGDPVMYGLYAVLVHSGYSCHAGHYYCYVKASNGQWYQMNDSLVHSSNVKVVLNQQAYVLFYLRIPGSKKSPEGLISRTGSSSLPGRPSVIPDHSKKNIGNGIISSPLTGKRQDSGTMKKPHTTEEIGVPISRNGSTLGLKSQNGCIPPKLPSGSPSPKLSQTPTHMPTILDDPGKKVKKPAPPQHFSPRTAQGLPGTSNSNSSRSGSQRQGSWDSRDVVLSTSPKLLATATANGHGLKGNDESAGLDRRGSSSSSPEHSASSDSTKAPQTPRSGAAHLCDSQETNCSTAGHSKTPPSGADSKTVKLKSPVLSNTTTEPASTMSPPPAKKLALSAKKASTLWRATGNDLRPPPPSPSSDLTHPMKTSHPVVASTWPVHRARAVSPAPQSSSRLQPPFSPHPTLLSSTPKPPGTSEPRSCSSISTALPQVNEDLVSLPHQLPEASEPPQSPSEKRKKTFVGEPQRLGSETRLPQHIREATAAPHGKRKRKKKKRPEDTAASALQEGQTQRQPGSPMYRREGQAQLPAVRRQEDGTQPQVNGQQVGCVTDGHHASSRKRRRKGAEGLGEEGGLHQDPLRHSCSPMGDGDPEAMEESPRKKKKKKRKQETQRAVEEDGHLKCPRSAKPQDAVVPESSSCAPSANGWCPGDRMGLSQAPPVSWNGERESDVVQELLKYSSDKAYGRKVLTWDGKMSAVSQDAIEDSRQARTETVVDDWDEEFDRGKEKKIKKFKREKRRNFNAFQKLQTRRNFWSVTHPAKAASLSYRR
Summary of the method: as §1

USP38 = target: T2, USP38 (UniProt Q8NB14)
T2 sequence (whole entry): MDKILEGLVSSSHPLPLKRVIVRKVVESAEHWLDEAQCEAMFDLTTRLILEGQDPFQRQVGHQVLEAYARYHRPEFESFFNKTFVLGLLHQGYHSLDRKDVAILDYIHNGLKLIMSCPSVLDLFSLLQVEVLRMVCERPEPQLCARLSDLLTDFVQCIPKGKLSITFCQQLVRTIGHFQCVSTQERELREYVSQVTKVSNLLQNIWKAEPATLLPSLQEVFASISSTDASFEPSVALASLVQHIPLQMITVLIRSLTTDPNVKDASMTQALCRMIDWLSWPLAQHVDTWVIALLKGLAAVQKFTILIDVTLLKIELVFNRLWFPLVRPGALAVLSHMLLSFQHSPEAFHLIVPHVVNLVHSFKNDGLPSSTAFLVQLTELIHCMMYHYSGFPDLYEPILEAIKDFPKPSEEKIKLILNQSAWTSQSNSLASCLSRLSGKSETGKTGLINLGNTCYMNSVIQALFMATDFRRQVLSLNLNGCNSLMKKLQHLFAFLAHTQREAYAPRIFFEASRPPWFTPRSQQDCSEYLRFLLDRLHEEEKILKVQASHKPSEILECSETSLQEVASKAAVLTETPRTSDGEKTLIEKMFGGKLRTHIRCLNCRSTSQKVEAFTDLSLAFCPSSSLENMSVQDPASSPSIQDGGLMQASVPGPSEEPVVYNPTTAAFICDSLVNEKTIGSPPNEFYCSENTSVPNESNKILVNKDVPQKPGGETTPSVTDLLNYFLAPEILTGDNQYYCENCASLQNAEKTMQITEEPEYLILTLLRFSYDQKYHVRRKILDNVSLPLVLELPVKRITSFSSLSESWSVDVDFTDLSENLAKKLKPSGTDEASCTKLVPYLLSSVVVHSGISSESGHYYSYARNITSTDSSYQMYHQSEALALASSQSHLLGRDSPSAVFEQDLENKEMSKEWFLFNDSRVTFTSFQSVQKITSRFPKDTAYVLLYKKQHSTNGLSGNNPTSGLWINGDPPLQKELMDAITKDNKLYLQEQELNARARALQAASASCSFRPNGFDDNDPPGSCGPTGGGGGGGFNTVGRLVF
Summary of the method: as §1

USP39 = target: T3, USP39 (UniProt Q53GS9)
T3 sequence (whole entry): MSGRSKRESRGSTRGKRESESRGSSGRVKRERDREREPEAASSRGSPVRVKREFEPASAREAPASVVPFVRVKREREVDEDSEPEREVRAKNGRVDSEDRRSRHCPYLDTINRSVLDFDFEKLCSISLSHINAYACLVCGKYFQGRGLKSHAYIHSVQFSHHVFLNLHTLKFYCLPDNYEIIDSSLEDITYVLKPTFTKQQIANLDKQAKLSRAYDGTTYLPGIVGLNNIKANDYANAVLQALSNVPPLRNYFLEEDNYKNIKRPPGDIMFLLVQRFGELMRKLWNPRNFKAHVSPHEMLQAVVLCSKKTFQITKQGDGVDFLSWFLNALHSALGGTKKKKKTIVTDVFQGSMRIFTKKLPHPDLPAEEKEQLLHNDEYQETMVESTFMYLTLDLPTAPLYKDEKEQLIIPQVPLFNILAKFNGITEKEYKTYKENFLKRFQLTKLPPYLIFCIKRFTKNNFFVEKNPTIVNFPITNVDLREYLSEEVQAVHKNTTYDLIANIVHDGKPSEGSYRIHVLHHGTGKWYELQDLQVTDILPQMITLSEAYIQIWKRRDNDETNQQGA
Summary of the method: as §1

USP4 = target: T4, USP4 (UniProt Q13107)
T4 sequence (whole entry): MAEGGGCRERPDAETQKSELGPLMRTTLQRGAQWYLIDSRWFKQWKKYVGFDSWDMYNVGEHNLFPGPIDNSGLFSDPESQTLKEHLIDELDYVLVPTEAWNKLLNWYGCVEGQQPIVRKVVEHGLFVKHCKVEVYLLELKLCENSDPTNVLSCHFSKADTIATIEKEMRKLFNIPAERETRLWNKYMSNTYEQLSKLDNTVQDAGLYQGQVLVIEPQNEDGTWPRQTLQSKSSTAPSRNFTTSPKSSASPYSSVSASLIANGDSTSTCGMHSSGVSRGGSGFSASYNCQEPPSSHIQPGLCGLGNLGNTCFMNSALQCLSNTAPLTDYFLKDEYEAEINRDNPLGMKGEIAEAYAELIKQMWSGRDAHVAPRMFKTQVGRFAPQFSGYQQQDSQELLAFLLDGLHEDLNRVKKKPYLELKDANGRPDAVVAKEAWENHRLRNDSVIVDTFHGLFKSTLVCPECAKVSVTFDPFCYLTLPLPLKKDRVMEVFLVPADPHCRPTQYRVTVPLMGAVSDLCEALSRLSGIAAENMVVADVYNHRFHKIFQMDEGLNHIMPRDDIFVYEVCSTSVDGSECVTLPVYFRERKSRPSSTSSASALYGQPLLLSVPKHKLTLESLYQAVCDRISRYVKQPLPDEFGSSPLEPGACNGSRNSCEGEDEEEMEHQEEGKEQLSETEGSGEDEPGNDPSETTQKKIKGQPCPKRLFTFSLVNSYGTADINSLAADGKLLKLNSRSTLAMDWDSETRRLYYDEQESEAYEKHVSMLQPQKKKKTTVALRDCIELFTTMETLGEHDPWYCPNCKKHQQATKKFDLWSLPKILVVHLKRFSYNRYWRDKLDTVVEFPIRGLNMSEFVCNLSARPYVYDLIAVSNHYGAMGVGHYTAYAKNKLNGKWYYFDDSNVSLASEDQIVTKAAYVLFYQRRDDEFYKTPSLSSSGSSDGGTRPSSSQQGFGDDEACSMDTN
Summary of the method: as §1

Measured: log2 ratio of Biotin-Ahx-Ub-VS probe labelling

Chain of USP34 (Q70CQ2 whole entry, the tested form may be a part): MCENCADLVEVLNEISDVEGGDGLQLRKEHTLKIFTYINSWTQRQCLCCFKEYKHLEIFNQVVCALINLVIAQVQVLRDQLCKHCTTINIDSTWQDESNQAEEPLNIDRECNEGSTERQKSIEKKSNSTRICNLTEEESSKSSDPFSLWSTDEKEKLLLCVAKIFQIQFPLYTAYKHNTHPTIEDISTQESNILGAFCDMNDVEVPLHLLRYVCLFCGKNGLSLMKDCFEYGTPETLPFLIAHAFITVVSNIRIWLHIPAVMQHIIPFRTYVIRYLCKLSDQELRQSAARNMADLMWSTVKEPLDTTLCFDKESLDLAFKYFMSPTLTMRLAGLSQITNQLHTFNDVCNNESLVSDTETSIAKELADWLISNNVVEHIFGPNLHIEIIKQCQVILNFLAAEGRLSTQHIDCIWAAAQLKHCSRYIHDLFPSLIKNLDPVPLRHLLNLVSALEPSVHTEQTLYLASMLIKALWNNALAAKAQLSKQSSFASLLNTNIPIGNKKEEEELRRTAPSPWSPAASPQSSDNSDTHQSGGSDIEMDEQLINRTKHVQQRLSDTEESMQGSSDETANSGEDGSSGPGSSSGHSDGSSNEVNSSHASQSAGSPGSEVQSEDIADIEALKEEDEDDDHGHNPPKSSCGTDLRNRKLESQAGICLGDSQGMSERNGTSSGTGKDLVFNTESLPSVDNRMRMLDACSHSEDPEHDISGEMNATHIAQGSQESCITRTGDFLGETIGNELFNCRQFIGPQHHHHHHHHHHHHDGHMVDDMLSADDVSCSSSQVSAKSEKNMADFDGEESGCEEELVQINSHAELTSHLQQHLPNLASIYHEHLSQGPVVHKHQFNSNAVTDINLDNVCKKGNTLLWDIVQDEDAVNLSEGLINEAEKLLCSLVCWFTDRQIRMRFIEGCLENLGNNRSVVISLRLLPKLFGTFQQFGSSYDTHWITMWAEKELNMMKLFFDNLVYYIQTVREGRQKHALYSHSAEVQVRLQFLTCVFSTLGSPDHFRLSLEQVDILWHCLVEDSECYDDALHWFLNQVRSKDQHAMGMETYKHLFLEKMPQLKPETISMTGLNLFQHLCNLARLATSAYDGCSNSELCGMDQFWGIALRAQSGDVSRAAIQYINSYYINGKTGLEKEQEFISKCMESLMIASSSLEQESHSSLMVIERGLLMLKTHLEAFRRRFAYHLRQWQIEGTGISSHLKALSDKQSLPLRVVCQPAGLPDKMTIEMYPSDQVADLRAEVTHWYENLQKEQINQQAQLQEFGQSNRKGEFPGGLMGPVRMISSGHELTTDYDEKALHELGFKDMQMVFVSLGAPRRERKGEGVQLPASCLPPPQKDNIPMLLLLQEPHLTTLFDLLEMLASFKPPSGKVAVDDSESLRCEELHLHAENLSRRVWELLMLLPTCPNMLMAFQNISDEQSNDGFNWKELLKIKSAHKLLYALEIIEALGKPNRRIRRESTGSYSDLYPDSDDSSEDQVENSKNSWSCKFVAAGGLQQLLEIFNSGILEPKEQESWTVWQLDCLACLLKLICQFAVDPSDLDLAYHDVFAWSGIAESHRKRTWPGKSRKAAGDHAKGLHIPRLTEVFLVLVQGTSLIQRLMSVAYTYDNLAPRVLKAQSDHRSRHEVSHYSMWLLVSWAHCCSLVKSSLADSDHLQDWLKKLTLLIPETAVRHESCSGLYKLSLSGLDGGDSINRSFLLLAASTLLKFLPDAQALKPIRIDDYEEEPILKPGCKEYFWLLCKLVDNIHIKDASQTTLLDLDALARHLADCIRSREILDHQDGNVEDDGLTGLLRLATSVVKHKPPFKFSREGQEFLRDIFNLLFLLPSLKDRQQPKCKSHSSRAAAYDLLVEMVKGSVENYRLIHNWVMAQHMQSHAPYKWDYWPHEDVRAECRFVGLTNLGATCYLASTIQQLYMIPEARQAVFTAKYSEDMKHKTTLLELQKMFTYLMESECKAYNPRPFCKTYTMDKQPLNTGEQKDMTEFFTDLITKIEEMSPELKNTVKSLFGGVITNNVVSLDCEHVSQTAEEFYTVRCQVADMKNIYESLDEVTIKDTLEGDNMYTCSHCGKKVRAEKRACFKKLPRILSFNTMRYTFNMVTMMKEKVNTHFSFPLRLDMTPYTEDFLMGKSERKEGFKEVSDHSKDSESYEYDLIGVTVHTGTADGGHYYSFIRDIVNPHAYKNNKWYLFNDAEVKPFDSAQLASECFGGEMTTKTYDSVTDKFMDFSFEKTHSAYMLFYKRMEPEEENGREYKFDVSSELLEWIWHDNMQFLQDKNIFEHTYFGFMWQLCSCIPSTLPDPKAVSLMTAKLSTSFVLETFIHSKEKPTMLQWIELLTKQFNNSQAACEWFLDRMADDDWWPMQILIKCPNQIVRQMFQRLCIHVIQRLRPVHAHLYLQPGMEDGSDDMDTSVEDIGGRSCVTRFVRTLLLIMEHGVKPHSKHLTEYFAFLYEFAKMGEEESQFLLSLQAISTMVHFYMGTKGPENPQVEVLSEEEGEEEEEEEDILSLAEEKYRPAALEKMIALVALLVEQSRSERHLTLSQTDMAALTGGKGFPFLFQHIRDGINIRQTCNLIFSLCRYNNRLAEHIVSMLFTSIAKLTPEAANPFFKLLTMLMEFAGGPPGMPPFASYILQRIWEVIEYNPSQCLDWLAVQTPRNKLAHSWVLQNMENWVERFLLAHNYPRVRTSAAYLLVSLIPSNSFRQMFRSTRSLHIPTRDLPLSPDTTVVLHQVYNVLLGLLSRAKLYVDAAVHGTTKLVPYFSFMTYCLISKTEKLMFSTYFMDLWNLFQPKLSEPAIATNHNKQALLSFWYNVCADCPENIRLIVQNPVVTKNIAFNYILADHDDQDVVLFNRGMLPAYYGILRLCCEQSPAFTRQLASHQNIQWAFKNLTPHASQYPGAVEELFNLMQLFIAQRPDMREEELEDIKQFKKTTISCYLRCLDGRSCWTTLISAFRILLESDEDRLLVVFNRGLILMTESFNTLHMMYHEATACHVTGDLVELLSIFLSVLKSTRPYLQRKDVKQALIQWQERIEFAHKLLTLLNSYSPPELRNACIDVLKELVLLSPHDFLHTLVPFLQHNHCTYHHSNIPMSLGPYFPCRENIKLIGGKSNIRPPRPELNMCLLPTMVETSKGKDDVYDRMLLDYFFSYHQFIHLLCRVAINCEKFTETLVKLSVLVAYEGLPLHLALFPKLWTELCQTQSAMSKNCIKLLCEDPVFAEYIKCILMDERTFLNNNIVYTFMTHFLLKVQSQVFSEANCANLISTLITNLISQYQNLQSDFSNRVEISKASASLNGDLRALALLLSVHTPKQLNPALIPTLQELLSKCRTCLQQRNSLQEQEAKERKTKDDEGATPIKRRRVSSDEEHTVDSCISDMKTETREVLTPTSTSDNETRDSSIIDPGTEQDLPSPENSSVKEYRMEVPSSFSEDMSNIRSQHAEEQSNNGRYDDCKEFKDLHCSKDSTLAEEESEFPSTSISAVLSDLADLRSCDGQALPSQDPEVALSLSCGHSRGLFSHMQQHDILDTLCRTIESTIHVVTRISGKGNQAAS

Cl.O=C(CCl)N1CCC(n2nc3ccccc3n2)CC1
inactive: USP34 -0.257 | USP36 0.0455 | USP38 -0.223 | USP39 -0.0437 | USP4 -0.443
